Compound activity as filed in PubChem.
ssDAF-12 act – activators of S. stercoralis DAF-12 nuclear receptor | AID 652126 | HEK293 ssDAF-12/GRIP1 lit1-tk-luc reporter, luminescence; % of 3 µM dafachronic acid response | 1% of 370,000 active | activation, % at 6.8 µM;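 active = activation above the mean over all tested compounds plus 3 SD, cut at about 0.9% in these data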;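 note: 0% = DMSO-only wells and 100% = 3 µM delta7-dafachronic acid wells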
DAX1 inh-1 – NR0B1 (DAX1) inhibition | P51843 | HEK293 Gal4-DAX1 luciferase reporter, luminescence | inhibition, % at 6.75 µM | 0.99% of 340,000 active | AID 504766;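 active = inhibition above the mean over all tested compounds plus 3 SD, cut at about 4.2% in these data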;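 note: 0% = DAX1-transfected cells with DMSO and 100% = empty-vector control cells with DMSO; inhibition shows as a rise in luminescence from relieved DAX1 repression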
Target sequence (P51843 207-470 limits assumed): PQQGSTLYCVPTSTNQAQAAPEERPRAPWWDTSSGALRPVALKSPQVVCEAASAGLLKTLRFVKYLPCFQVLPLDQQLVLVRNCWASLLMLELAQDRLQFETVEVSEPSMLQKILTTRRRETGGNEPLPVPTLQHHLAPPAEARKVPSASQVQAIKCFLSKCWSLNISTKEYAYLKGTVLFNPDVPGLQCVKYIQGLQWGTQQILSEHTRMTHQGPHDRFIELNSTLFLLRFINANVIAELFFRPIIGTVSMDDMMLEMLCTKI
hcDAF12 agonist – activators of H. contortus DAF-12 nuclear receptor. HEK293 hcDAF-12 lit1-tk-luc reporter, luminescence; 0% DMSO, 100% Δ7-dafachronic acid. activation, % at 6.8 µM. 1.4% of 370,000 active;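 active = activation above the mean of all tested compounds plus 3 SD, cut at about 5.5% in these data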;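 note: 100% = response to 3 µM Δ7-dafachronic acid high control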
DAX1 inh-2 – DAX1 (NR0B1) inhibition, primary screen | 1.1% of 370,000 active | inhibition, % at 6.8 µM | HEK293T StAR-luciferase reporter, SF-1/DAX-1 repression relief;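 active = inhibition above the mean over all tested compounds plus 3 SD, cut at about 3.6% in these data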;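 note: 0% = DAX-1 cells with DMSO and 100% = cells lacking DAX-1 with DMSO; higher inhibition means more luminescence from relief of DAX-1 repression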
hgDAF-12 ag – hgDAF-12 agonism, primary luciferase screen; HEK293 GAL4-hgDAF12 UAS-luciferase reporter, agonist luminescence; normalized to butyrate control; activation, % at 6.8 µM; 1.8% of 370,000 active; AID 687014;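 active = activation above a cutoff set at the mean of all screened compounds plus 3 SD, cut at about 10% in these data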;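 note: 0% = DMSO wells and 100% = sodium butyrate wells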
Numbers without * were called inactive; . = no result shown. In the library only some 4.1% were active in any assay of this set; here they are far more common.

SMILES | ssDAF-12 act | DAX1 inh-1 | hcDAF12 agonist | DAX1 inh-2 | hgDAF-12 ag
O=C(OCc1cn(Cc2cccc(F)c2F)nn1)N1CCCC1 | -1 | . | 0 | 0 | -1
COC(=O)[C@H]1C[C@@]2(CC=C(C)C)c3ccccc3N(C(=O)OC(C)(C)C)[C@H]2N1C(=O)OC(C)(C)C | -1 | . | -2 | . | 0
CN1C(=O)c2ccccc2C(C(=O)O)C1c1cn(C)c2ccccc12 (stereo not drawn) | -1 | 0 | 5.9* | 0 | 0
COc1cccc(C(=O)N(CCN2CCOCC2)Cc2ccc(OC)c(OC)c2)c1 | -1 | . | 0 | 0 | 2
CCOc1ccc(-c2cn3ccccc3n2)cc1[N+](=O)[O-] | 0 | 2 | 1 | 1 | 11*
CCCN(CCC)C(=O)Cn1c2ccccc2c2nc(=O)cc(C)n21 | 1.1* | -1 | 4 | 1 | -1
O=[N+]([O-])c1ccc(-c2cn3ccccc3n2)cc1 | 0 | . | 2 | 2 | 7
COc1ccc(CNC(=O)Cn2nc([N+](=O)[O-])cc2C)cc1 | -1 | -1 | -3 | 0 | -2
N/C(=N\OC(=O)c1ccc(Br)cc1)c1ccccc1 | 0 | 1 | 3 | 3 | 12*
Cc1ccc2cc(C#N)c(N3CCN(C(=O)c4cccs4)CC3)nc2c1 | -1 | -1 | 6.5* | 0 | 0
CCc1ccc2oc(-c3ccc(OC)cc3)cc(=Nc3cccc(C(=O)O)c3)c2c1 | 0 | -1 | 6.5* | 3 | 13*
O=S(=O)(c1ccc(F)cc1)N1CCCc2nc(-c3ccccc3)ccc21 | -1 | . | 2 | 0 | 1
CCC(=O)c1ccc(OCC(=O)O)cc1 | -2 | 2 | 1 | 0 | -1
COc1cccc(OC)c1C(=O)NC(=S)Nc1ccc2c(c1)Cc1ccccc1-2 | 0 | 1 | 4 | 1 | 0
Nc1ccc(NC(=O)c2cccs2)cc1 | -2 | 0 | -1 | 1 | -1
O=C(CSc1ccc(F)cc1)Nc1ccccc1Br | -2 | 1 | -2 | 1 | 4
NC(c1csc(Nc2nncc3ccccc23)n1)C1CCCCC1 (stereo not drawn) | -2 | . | -2 | -2 | 1
COc1cc(C(=O)Nc2c(C(=O)O)[nH]c3ccc(C)cc23)cc(OC)c1OC | 0 | 2 | 6.1* | 0 | 5
Cc1cnc(NC(=O)COc2ccccc2)s1 | 0 | 3 | 1 | 2 | 12*
O=C(COc1ccccc1)NC1=NCCS1 | -1 | 2 | 2 | 0 | 1
C=C(C)Cn1cnc2c(oc3nc4c(cc32)CCCC4)c1=O | 0 | 6.6* | 2 | 1 | 7
COc1ccc(CCNS(=O)(=O)CCNC(=O)c2ccccc2)cc1 | -1 | -1 | 0 | -1 | 1
Cc1[nH]c2ccccc2c1/C=N/NC(=O)Nc1ccccc1 | 1 | 3 | 6.0* | 1 | 9
O=C(CCc1nnc(-c2ccc3c(c2)OCO3)o1)N1CCC(c2ccc(F)cc2)C1 (stereo not drawn) | 1 | 5.0* | 1 | 1 | 8
COC(=O)c1cccc(NC(=O)c2cc3ccccc3o2)c1 | 0 | -1 | 3 | 2 | 12*
SMILES | ssDAF-12 act | DAX1 inh-1 | hcDAF12 agonist | DAX1 inh-2 | hgDAF-12 ag
CNC(=O)CCC(=O)Nc1ccc(C)cc1 | -2 | 4.7* | 0 | -1 | 1
COc1cc(C(O)c2nc3ccccc3n2C(C)C)cc(OC)c1OC (stereo not drawn) | -1 | -1 | -1 | 0 | 3
CCc1nnc(NC(=O)c2cccc(OC)c2)s1 | 0 | 0 | 3 | 3.9* | 6
COc1ccc(Cc2nc3ccc(C(=O)NCC(C)(C)OC)cc3o2)cc1 | 0 | 4.6* | 4 | 2 | 9
COc1ccc(-c2cnc3c(c2)CCC3(C#N)C#N)cc1 | -1 | 7.3* | -1 | 0 | -4
CC(C)(C)c1ccc(C(=O)NCC(=O)N2CCCC2)cc1 | -1 | 0 | 2 | 1 | 2
CN1C(=O)c2cc(NC(=O)Nc3ccccc3)ccc2OC[C@H]2O[C@@H](CC(=O)NC3Cc4ccccc4C3)CC[C@@H]21 | -1 | . | -2 | 0 | 2
Cc1cccc(NC(=O)c2c(C)nc3ccccn23)c1 | -1 | -1 | -1 | 1 | 3
N#CCSc1ccc(-c2nc3ccccc3[nH]2)cn1 | 0 | 0 | 2 | 3 | 11*
